Measurements reported in PubChem BioAssay AID1159580 (chemical genetic matrix, 2015).
Where “and” joins values, the source holds several entries; their conditions need not be identical. Identical values can stand only once. Hit rate of the full screen: of about 5,500 compounds, about 2,000 (36%) were called active. Another 18% or so got no clear call; they are omitted. Rule as the data show it: active = normalized growth mostly below about 0.91 (no sharp cut-off); inconclusive = no clear call, values can overlap the other calls; inactive = mostly above about 0.92. Some of the results follow.

Assay: chemical genetic growth profiling, strain panel (AID 1159580);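 also: tested at 20 µM; growth read once vehicle control cultures reached saturation at 30 °C; 1 = growth at the plate median or of vehicle wells; lower values mean less growth of the strain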
Conditions: S. cerevisiae deletion strains, growth OD

Measured: normalized growth

C[C@H]1CC2C([C@@H](O)C[C@@]3(C)C2CC[C@]3(O)C(=O)CO)[C@@]2(C)C=CC(=O)C=C12 (stereo partly specified)
inactive: locus YAL013W, strain DEP1, active compounds read low 0.994 | locus YAL021C, strain ccr4, active compounds read low 1.01 | locus YAL026C, strain drs2, active compounds read low 1.02 | locus YAL030W, strain snc1, active compounds read low 1 | locus YBL061C, strain skt5, active compounds read low 0.991 | locus YBR009C, strain hhf1, active compounds read low 1.01 | locus YBR021W, strain FUR4, active compounds read low 0.972 | locus YBR023C, strain chs3, active compounds read low 1.01 | locus YBR171W, strain sec66, active compounds read low 0.993 | locus YBR229C, strain ROT2, active compounds read low 0.993 | locus YBR231C, strain swc5, active compounds read low 0.977 | locus YBR279W, strain paf1, active compounds read low 1.01 | locus YCL011C, strain gbp2, active compounds read low 1.03 | locus YCL016C, strain dcc1, active compounds read low 1.01 | locus YCL029C, strain bik1, active compounds read low 1.03 | locus YCL061C, strain MRC1, active compounds read low 0.999 | locus YCL069W, strain vba3, active compounds read low 0.993 | locus YCR088W, strain abp1, active compounds read low 1 | locus YDL005C, strain med2, active compounds read low 0.987 | locus YDL035C, strain GPR1, active compounds read low 0.993 | locus YDL040C, strain nat1, active compounds read low 1 | locus YDL074C, strain BRE1, active compounds read low 1.02 | locus YDL101C, strain DUN1, active compounds read low 1.01 | locus YDL134C, strain PPH21, active compounds read low 0.996 | locus YDL185W, strain tfp1, active compounds read low 1.01 | locus YDL192W, strain arf1, active compounds read low 1.01 | locus YDR001C, strain nth1, active compounds read low 1 | locus YDR069C, strain doa4, active compounds read low 0.994 | locus YDR101C, strain arx1, active compounds read low 1.02 | locus YDR137W, strain rgp1, active compounds read low 0.993 | locus YDR150W, strain NUM1, active compounds read low 0.988 | locus YDR159W, strain sac3, active compounds read low 1.01 | locus YDR162C, strain NBP2, active compounds read low 0.995 | locus YDR195W, strain ref2 0.934 | locus YDR297W, strain sur2, active compounds read low 0.987 | locus YDR318W, strain mcm21, active compounds read low 1.03 | locus YDR334W, strain swr1, active compounds read low 0.997 | locus YDR335W, strain msn5, active compounds read low 1 | locus YDR388W, active compounds read low 1.02 | locus YDR392W, strain spt3, active compounds read low 1.02 | locus YDR502C, strain sam2, active compounds read low 1.01 | locus YEL003W, strain gim4, active compounds read low 0.984 | locus YEL037C, strain rad23, active compounds read low 1 | locus YEL061C, strain CIN8 (second series), active compounds read low 1.01 | locus YEL061C, strain CIN8, active compounds read low 0.993 | locus YER015W, strain faa2, active compounds read low 1.01 | locus YER016W, strain bim1, active compounds read low 1 | locus YER110C, active compounds read low 1.01 | locus YER111C, strain swi4, active compounds read low 1 | locus YER155C, strain BEM2 (second series), active compounds read low 0.989 | locus YER155C, strain BEM2, active compounds read low 0.996 | locus YER167W, strain BCK2, active compounds read low 0.996 | locus YFR010W, strain ubp6, active compounds read low 0.982 | locus YGL078C, strain dbp3, active compounds read low 1.02 | locus YGL086W, strain mad1, active compounds read low 0.999 | locus YGL167C, strain pmr1, active compounds read low 0.988 | locus YGL173C, strain kem1, active compounds read low 0.986 | locus YGL227W, strain vid30, active compounds read low 0.992 | locus YGL240W, strain doc1, active compounds read low 0.972 | locus YGL248W, strain PDE1, active compounds read low 1 | locus YGL253W, strain hxk2, active compounds read low 0.997 | locus YGR078C, strain PAC10, active compounds read low 0.984 | locus YGR135W, strain pre9, active compounds read low 1.04 | locus YGR229C, strain SMI1, active compounds read low 0.986 | locus YGR252W, strain gcn5, active compounds read low 0.947 | locus YHR013C, strain ard1, active compounds read low 0.997 | locus YHR027C, strain rpn1, active compounds read low 1 | locus YHR030C, strain SLT2, active compounds read low 0.994 and 1.07 | locus YHR079C, strain IRE1 (second series), active compounds read low 1.02 | locus YHR079C, strain IRE1, active compounds read low 1.07 | locus YHR094C, strain hxt1, active compounds read low 1.02 | locus YHR129C, strain ARP1, active compounds read low 1 | locus YHR142W, strain chs7, active compounds read low 0.997 | locus YHR200W, strain rpn10, active compounds read low 1.01 | locus YIL066C, strain RNR3, active compounds read low 1 | locus YIL073C, strain SPO22, active compounds read low 1.01 | locus YIL125W, strain kgd1, active compounds read low 1 | locus YIR030C, strain dcg1, active compounds read low 1.02 | locus YJL092W, strain hpr5, active compounds read low 0.989 | locus YJL095W, strain BCK1 (second series), active compounds read low 0.997 | locus YJL095W, strain BCK1, active compounds read low 1.03 | locus YJL115W, strain asf1, active compounds read low 1 | locus YJL129C, strain trk1, active compounds read low 0.987 | locus YJL134W, strain LCB3, active compounds read low 1 | locus YJL154C, strain vps35, active compounds read low 1.01 | locus YJL164C, strain tpk1, active compounds read low 1.01 | locus YJL166W, strain qcr8, active compounds read low 0.97 | locus YJL168C, strain set2, active compounds read low 1.01 | locus YJL187C, strain SWE1 (second series), active compounds read low 1.01 | locus YJR043C, strain POL32, active compounds read low 1.01 | locus YJR066W, strain TOR1, active compounds read low 1.02
